# Bioassay records as filed in PubChem BioAssay.
# VDR inhibitor: Inhibitors of the vitamin D receptor (VDR): qHTS. Vitamin D3 receptor (Homo sapiens), P11473. VDR-SRC2-3 peptide fluorescence polarization, 2 h. Potency, µM, without a hit: max response, negative = inhibition, hits mostly inhibitors. 0.93% of 400,000 active; note: potency is the fitted concentration of half-maximal effect; % is set by controls: 0 for no effect and ±100 for the full control effect
#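 Measured by FP: displacement of SRC2-3 coactivator peptide from VDR by library compounds, following a two-hour ambient incubation.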
# USP2a inh: qHTS Assay for Inhibitors of Ubiquitin-specific Protease USP2a Using CHOP2 as the Reporter | USP2 core, Ub-CHOP2 coupled fluorogenic reporter, 485/531 | Ubiquitin carboxyl-terminal hydrolase 2 (Homo sapiens), O75604 | AID 463254, 2010 | 0.01% of 330,000 active | Potency, µM (titrated, usually from 38.3 µM), for inactives: at the highest dose activity change, negative = inhibition, hits mostly inhibitors;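 note: potency is the fitted concentration of half-maximal effect; plate controls were DMSO wells for no effect and full inhibition by NEM control for full effect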
#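 USP2 core (10nM final) preincubated 30min RT with compound in 20mM Tris-HCl pH 8.0, 2mM CaCl2, 2mM beta-mercaptoethanol, 0.05% CHAPS; 25nM Ub-CHOP2 plus 25nM reporter substrate added, fluorescence (Ex485/Em531) read after 60min.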
# USP1 inh: Inhibitors of USP1/UAF1: Primary Screen; Ubiquitin carboxyl-terminal hydrolase 1 (Homo sapiens), O94782; recombinant USP1/UAF1, Ub-Rhodamine cleavage fluorescence; Potency, µM (doses to about 57.1 µM), without a hit: top-dose activity change, negative = inhibition, actives largely listed as inhibitors; 0.23% of 390,000 active; AID 743255, 2014; note: potency is the fitted concentration of half-maximal effect; % is set by controls: 0 for no effect and ±100 for the full control effect; nearly all actives have a fitted effect of over 60% in size
#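 USP1/UAF1 complex (1 nM) preincubated 15 min at room temperature with compound, then Ub-Rho substrate (150 nM final) added. Kinetic fluorescence at 480/540 nm over 6 reads at 60 s intervals; 50 mM HEPES pH 7.8, 0.5 mM EDTA, 0.1 mg/ml BSA, 1 mM TCEP, 0.01% Tween-20.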
# PLK1 PBD inh: qHTS for Inhibitors of PLK1-PDB (polo-like kinase 1 - polo-box domain): Primary Screen. Serine/threonine-protein kinase PLK1 (Homo sapiens), P53350. Potency, µM, for inactives: max response, negative = inhibition, most hits filed as inhibitors. Plk1 PBD binding of FITC phosphopeptide, fluorescence polarization. 2.8% of 360,000 active; note: potency is the fitted concentration of half-maximal effect; series mostly up to about 57 µM; % is set by controls: 0 for no effect and ±100 for the full control effect; nearly all actives have a fitted effect of over 65% in size
# Target sequence (P53350 whole entry, looked up, the tested form may be a part): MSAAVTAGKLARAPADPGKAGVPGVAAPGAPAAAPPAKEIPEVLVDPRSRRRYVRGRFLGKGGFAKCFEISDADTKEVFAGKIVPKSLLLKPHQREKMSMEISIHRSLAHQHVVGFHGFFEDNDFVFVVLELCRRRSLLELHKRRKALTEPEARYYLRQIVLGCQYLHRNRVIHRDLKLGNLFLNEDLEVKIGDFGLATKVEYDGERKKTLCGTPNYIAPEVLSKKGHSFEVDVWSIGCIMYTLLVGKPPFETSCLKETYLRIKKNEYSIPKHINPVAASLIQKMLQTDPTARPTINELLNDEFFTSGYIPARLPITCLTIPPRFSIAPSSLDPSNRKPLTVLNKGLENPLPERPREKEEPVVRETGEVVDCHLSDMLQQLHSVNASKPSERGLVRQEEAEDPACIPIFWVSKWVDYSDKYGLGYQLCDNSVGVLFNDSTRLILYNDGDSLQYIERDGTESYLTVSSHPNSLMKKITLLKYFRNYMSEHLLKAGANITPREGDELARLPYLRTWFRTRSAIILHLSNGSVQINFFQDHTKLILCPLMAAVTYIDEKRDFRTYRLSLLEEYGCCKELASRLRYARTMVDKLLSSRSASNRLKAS
# GALK inhibitor: qHTS Assay for Inhibitors of Human Galactokinase (GALK); Purified GALK, Kinase-Glo residual ATP luminescence; Potency, µM (doses to about 57.5 µM), inactives show top-dose activity change, negative = inhibition, actives largely listed as inhibitors; P51570; 0.007% of 270,000 active; AID 1868, 2009; note: potency is the fitted concentration of half-maximal effect; % is set by controls: 0 for no effect and ±100 for the full control effect
#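 Kinase-Glo Plus luminescence measured ATP left after a 1 h room-temperature reaction. The reaction used 5 nM GALK, 100 uM galactose and 35 uM ATP at pH 8.0 (20 mM HEPES, 5 mM MgCl2, 60 mM NaCl, 1 mM DTT, 0.01% BSA).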
# Coupling enz: qHTS Assay for Inhibitors of Fructose-1,6-bisphosphate Aldolase from Giardia Lamblia: Coupling assay counterscreen | coupling enzyme system counterscreen, AmpLite Red fluorescence | activity change, negative = inhibition, % at 58.2 µM, hits read low | 0.67% of 290,000 active | AID 2472, 2010; in the data active = activity change below about -30%; note: % is set by controls: 0 for no effect and ±100 for the full control effect
#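 Counterscreen lacking aldolase: glyceraldehyde-3-phosphate coupling-enzyme reagent preincubated 10 min at RT with compound (at 57.5 uM final), then substrate/coupling system with AmpLite Red added; fluorescence read at 525/598 nm after 20 min RT.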
# VDR inh confirm: qHTS for Inhibitors of the vitamin D receptor (VDR): Hit Validation in Primary Screen; shares compounds with VDR inhibitor; VDR-coactivator inhibition assay, qHTS confirmation; Potency, µM, most hits filed as inhibitors; 89% of 840 active; AID 602199, 2012; note: potency is the fitted concentration of half-maximal effect
# VDR FP: qHTS for Inhibitors of the vitamin D receptor (VDR): Hit Validation using a Fluorescein Assay. VDR-coactivator binding, fluorescein fluorescence polarization. AID 602200, 2012. shares compounds with VDR inhibitor. Potency, µM (doses to about 57.1 µM), for the others: at the highest dose activity change, negative = inhibition, actives largely listed as inhibitors. 48% of 840 active; note: potency is the fitted concentration of half-maximal effect
# VDR bla reporter: qHTS for Inhibitors of the vitamin D receptor (VDR): Hit Validation using a Beta-Lactamase Assay | shares compounds with VDR inhibitor | VDR beta-lactamase reporter cells, FRET ratio; cells co-treated with VDR agonist LG190178 | Potency, µM (titrated, usually from 46.1 µM), for the others: at the highest dose activity change, negative = inhibition, actives largely listed as inhibitors | 23% of 840 active; note: potency is the fitted concentration of half-maximal effect; % is set by controls: 0 for no effect and ±100 for the full control effect
# VDR cytotox: qHTS for Inhibitors of the vitamin D receptor (VDR): Hit Validation using a Cytotoxicity Assay | 18% of 840 active | shares compounds with VDR inhibitor | Potency, µM (doses to about 48.3 µM), for inactives: top-dose activity change, negative = cytotoxicity, most hits filed as cytotoxic | cytotoxicity counter-screen, cell viability, qHTS | AID 602204, 2012;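 note: potency is the fitted concentration of half-maximal effect; plate controls were DMSO for no effect and high-concentration cycloheximide for full effect; nearly all actives have a fitted effect of over 75% in size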
# * marks the source's active call; other numbers are inactive results; ? = inconclusive; nt = not tested or not shown. Rows were chosen to be rich in hits. Some 3.2% of all compounds tested hit in one or more screens of this group. Unless noted, calls come from the whole dose curve; as a rule, active = well fitted curve in the direction sought with a large enough effect; inconclusive = small, poorly fitted or top-dose-only effect, or another doubt; inactive = no such curve, though single readings can be large; an effect the other way counts as inactive or inconclusive.
SMILES,VDR inhibitor,USP2a inh,USP1 inh,PLK1 PBD inh,GALK inhibitor,Coupling enz,VDR inh confirm,VDR FP,VDR bla reporter,VDR cytotox
CCOc1ccc(/C=C/C(=O)Nc2sc3c(c2C(=O)OC)C(C(=O)OC)CC3)cc1 (stereo unspecified),22µM*,nt,?,nt,nt,nt,?,3.5µM*,13µM*,?
COc1ccc(-c2noc(-c3nnn(-c4ccc(C(C)C)cc4)c3C)n2)cc1OC,-2%,nt,-20%,nt,nt,nt,nt,nt,nt,nt
Cc1cc(C)c(C#N)c(=N)o1,45µM*,0%,-1%,4.7µM*,9%,0,?,?,-21%,4%
CS(=O)(=O)c1ncc(Cl)c(C(=O)N(Cc2ccc(Cl)cc2)Cc2ccco2)n1,25µM*,nt,-22%,nt,nt,nt,2.8*,3.5µM*,16µM*,19µM*
CN(C)c1cccc(N=C2C=C(N3CCOCC3)CC(C)(C)C2)c1,1%,1%,-6%,-26%,-1%,-1,nt,nt,nt,nt
[O-]/[N+](=C\c1ccncc1)c1ccc(Br)cc1,45µM*,2%,-7%,21µM*,nt,-6,9.5*,?,6%,2%
COc1ccc(NC(=O)/C(Cl)=C(/Cl)S(=O)Cc2ccc(Cl)cc2)cn1 (stereo unspecified),11µM*,-1%,?,1.3µM*,9%,-1,4.2*,2.8µM*,1.8µM*,11µM*
N=C1/C(=C\c2ccc(-c3cc(Cl)cc(Cl)c3)o2)C(=O)N=C2SC=C(c3ccccc3)N12,12%,4%,-8%,-7%,1%,-1,nt,nt,nt,nt
CC1=NN(c2ccccc2)C(=O)/C1=C\C=C\c1ccccc1,40µM*,-2%,?,0%,-3%,2,19*,?,?,-25%
COC(=O)N[C@H](C[N+](=O)[O-])C(C)(C)C,0%,nt,nt,nt,nt,-1,nt,nt,nt,nt
CC(=O)Nc1sc(N/N=C\c2ccccc2F)nc1-c1cccs1,50µM*,5%,2%,-12%,1%,0,2.4*,2.2µM*,29%,?
CCOc1cc(/C=C2\N=C(C)OC2=O)cc(Br)c1OCC(=O)OC,20µM*,-10%,-14%,?,-2%,-2,11*,?,8%,6%
FC(F)(F)c1ccccc1-c1cncnc1-n1ccnc1,-4%,nt,nt,nt,nt,2,nt,nt,nt,nt
COc1ccc(NC(=O)Cn2c(SCc3ccc(C)cc3)nc3cccnc32)cc1OC,18%,nt,-13%,nt,nt,nt,nt,nt,nt,nt
N#Cc1c(Nc2ccc(Cl)cc2)s[nH]c1=O,10µM*,?,-12%,?,5%,8,7.5*,?,2%,-14%
CCOC(=O)c1c(-c2ccc(C)s2)csc1N,79µM*,2%,-6%,5.3µM*,-1%,-41*,19*,11µM*,11%,23%
Cc1ccccc1Nc1c(-c2ccc(N3CCOCC3)cc2)nc2cccc(C)n12,-20%,nt,-20%,nt,nt,nt,nt,nt,nt,nt
O=C(/C=C/c1cccnc1)/C=C/c1cccnc1,13µM*,-2%,-19%,-19%,0%,-1,2.7*,-14%,5.8µM*,15µM*
COc1ccccc1NC(=O)c1sc2nc(N3CCOCC3)c3c(c2c1N)CCCC3,2%,1%,-11%,-7%,7%,nt,nt,nt,nt,nt
CCOC(=O)c1cc(-c2ccccc2)sc1NC(=O)c1ccc(OC)cc1,50µM*,-1%,-22%,5.3µM*,-1%,7,30*,13µM*,15%,-28%
N#CC1=C(Nc2ccccc2Cl)SC(c2ccccc2O)NC1=O (stereo unspecified),20µM*,-8%,-23%,?,0%,13,3.8*,?,14%,13%
N#Cc1cc(N2CCCCC2)c([N+](=O)[O-])cc1C#N,3%,0%,-9%,-13%,-3%,-1,nt,nt,nt,nt
COc1cccc(C(=O)C(C#N)=C(SC)SC)c1,40µM*,2%,-22%,15µM*,-1%,1,11*,?,?,13µM*
O=C(O)c1cc(-c2ccc(/C=C3\NC(=O)N(c4ccccc4)C3=O)o2)ccc1Cl,15%,10%,-22%,?,-4%,-14,nt,nt,nt,nt
CCc1ccc(-c2csc(NC(=O)Oc3ccccc3)n2)cc1,6%,2%,-17%,?,-3%,3,nt,nt,nt,nt
O=C(Cn1ncc2c1-c1ccccc1OC2)N1CCc2ccccc21,-11%,1%,-10%,0%,0%,3,nt,nt,nt,nt
Cc1cccc(C(=O)Nc2ccc(C(=O)/C=C/c3ccncc3)cc2)c1,16µM*,1%,-13%,-13%,-4%,-5,7.5*,6.3µM*,?,?
